# Reference: PubChem BioAssay
# Unmarked numbers belong to inactive results.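 The calls were made as follows: active = inhibition at or above 50% relative to wild type and mutant plate controls; inactive = inhibition below 50%.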
# Test: inhibitors of Chlamydomonas gravitaxis, primary screen, whole organism, Chlamydomonas reinhardtii, WT vs cilia-less mutant, absorbance, 96-well (AID 463189);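 also: 0% = wild type cc124 cells in DMSO and 100% = ciliumless bld1 mutant cells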
# Conditions: OD600 absorbance, 2 days, at 10 µM, stronger effect = higher value
row,Compound,inhibition [%]
1,CCCN1CCC[C@@H](c2cccc(O)c2)C1,0.338
2,NC1CCc2cc(O)c(O)cc2C1 (stereo not drawn),-5.92
3,C[C@@H](N)Cc1cnc[nH]1,-0.522
4,Clc1cnc(Oc2ccc(Oc3ncc(Cl)cc3Cl)cc2)c(Cl)c1,2.67
5,COc1cc(CC(C)N)c(OC)cc1I (stereo not drawn),-7.42
6,CNC(=O)OCC[N+](C)(C)C,-0.129
7,Clc1cc(I)cc(Cl)c1NC1=NCCN1,9.51
8,CP(=O)(O)CCCN,3.64
9,CC(C)(C)c1cc(C=C(C#N)C#N)cc(C(C)(C)C)c1O,1.13
10,CN(N=O)c1ccc(O)c(O)c1,1.04
11,CC(O)C(C)OC(=O)[C@@H]1C[C@@H]2c3cccc4c3c(cn4C(C)C)C[C@H]2N(C)C1 (stereo partly drawn),33.8
12,CCCN(CCC)CCc1c[nH]c2ccc(C(N)=O)cc12,-0.498
13,CP(=O)(O)C1=CCNCC1,10
14,C[C@]12CC[C@H](O)CC1=CC[C@@H]1[C@@H]2CC[C@]2(C)C(=O)CC[C@@H]12,-2.3
15,C#CCN(C)[C@@H](C)Cc1ccccc1,7.92
16,COC(=O)c1cc2c(cn1)[nH]c1ccccc12,2.96
17,C/C=C(/C)C(=O)O[C@H]1C(C)=C2[C@H]([C@@H]1OC(=O)CCCCCCC)[C@@](C)(OC(C)=O)C[C@H](OC(=O)CCC)[C@@]1(O)[C@H]2OC(=O)[C@@]1(C)O,-1.82
18,CC(=O)NBr,10
